Drawing on PubChem BioAssay AID504585 (National Center for Advancing Translational Sciences (NCATS), 2011), this text covers outcome for 16 molecules.

Structures are written as SMILES. Inconclusive results are not listed. Calls of active or inactive are those of the source.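 How the source made its calls: active means NMR saturation transfer binding signal to menin that a known MLL-derived binding peptide displaces; inconclusive means NMR binding signal present but the peptide does not displace it; inactive means no NMR binding signal.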

For this assay, the target named is Menin (Homo sapiens) (UniProt O00255). The assay is described as follows: Confirmation of Inhibitors Targeting the Menin-MLL Interaction in MLL Related Leukemias: Binding Confirmation with NMR Saturation Transfer Difference. Conditions: recombinant menin. An excerpt: qHTS Assay for Inhibitors Targeting the Menin-MLL Interaction in MLL Related Leukemias NIH Chemical Genomics Center [NCGC] NIH Molecular Libraries Probe Centers Network [MLPCN] MLPCN Grant: MH084875-01A1 Assay Submitter (PI): Jolanta Grembecka, Tomasz Cierpicki, University of Virginia Translocations of the MLL (Mixed Lineage Leukemia) gene are frequently found in human leukemias affecting both children and adults. Fusion of MLL to one of more than 60 genes results in generation of oncogenic proteins upregulating Hox genes, which are vital to blood cell development. Patients harboring fusion of the MLL gene suffer from aggressive leukemias and respond poorly to available therapies. All of the oncogenic fusion proteins have a preserved N-terminal fragment of MLL that has been identified to interact with menin. It has been recently discovered that association with menin is critical to the leukemogenic activity of the MLL fusion oncoproteins. Selective targeting of the menin-MLL interaction could provide an attractive therapeutic approach to develop novel drugs for MLL-related leukemias. Small molecules blocking the menin-MLL interaction should reverse the oncogenic potential of MLL fusion proteins. We have developed and optimized a fluorescence polarization-based assay for the identification of Menin-MLL inhibitors. The assay was run employing two different MLL-derived peptides. The present assay uses a 12 amino acid peptide labeled with fluorescein at its N-terminus. This peptide consists of the menin high affinity binding motif from MLL and is potently bound by menin. Another peptide with a mutated sequence, labeled with Texas Red, was used in parallel as a less stringent screen for inhibitors. The present assay uses an orthogonal technique to identify those compounds specifically interacting with the target protein.
Sequence of Menin (Homo sapiens) (O00255 whole entry, looked up, the tested form may be a part): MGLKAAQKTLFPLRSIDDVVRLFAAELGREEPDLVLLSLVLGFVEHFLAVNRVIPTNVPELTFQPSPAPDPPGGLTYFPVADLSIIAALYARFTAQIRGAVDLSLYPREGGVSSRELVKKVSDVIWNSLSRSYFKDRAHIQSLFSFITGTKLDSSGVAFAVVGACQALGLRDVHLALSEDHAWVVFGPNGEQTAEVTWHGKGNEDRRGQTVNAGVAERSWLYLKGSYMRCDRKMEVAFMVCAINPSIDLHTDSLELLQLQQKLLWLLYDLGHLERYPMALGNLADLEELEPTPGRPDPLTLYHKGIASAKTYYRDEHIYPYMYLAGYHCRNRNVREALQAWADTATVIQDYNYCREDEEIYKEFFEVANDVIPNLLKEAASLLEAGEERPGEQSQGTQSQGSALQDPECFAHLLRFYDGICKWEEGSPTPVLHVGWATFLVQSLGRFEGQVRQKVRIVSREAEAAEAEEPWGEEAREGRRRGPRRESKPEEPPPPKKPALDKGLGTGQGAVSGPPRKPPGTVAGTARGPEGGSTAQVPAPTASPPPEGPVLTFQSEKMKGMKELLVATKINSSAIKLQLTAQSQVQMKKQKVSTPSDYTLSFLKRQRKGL
NMR samples for the saturation transfer difference (STD) experiments contained 2.5uM menin solution in 50 mM phosphate buffer, 50 mM NaCl, 1mM DTT, pH= 7.5, with 5% of D2O, final volume 150 uL. The compounds were added as stock solutions in DMSO to final 100 uM concentration and 5% DMSO. All NMR experiments were recorded using 600 MHz Bruker Avance III spectrometer at 25C. Samples for the competition STD experiments contained additional MBM1 peptide at final concentration of 25 uM and the measurements were carried out is the same way as described above for STD experiments.
In the case of `Cc1sc2ncnc(NC3CCN(Cc4ccccc4)CC3)c2c1C`, the outcome was “active; true”. As for `CCC(c1nnnn1Cc1ccc(F)cc1)N1CCN(C2CCCCC2)CC1` (stereo unspecified), the outcome is “active; true”. In the case of `COc1ccccc1C(=O)Nc1ccnn1C1CCN(CC2CC=CCC2)CC1` (stereo unspecified) it was “active; true”; in that of `O=C(CS)Nc1ccc2ccccc2c1`, “inactive; false”; in that of `CC(=O)NC1C(=O)N(CCN2CCOCC2)c2ccc(Cl)cc21` (stereo unspecified), “inactive; false”. In the case of `C[C@H](NC(=O)c1cc2c(cn1)[nH]c1ccccc12)C(=O)O`, the outcome is “inactive; false”.

As for `CCOc1ccc2c(c1)C(NC(C)=O)C(=O)N2CCN1CCOCC1` (stereo unspecified), the outcome was “inactive; false”. Take `CCN(CC)Cc1cc2[nH]c3c4ccc(Cl)cc4ncc3c2cc1OC`: the outcome is “inactive; false”. To `CCOc1cc(CNCCc2ccc(S(N)(=O)=O)cc2)ccc1OCc1ccccc1` belongs “active; true”; to `CC(=O)NC1C(=O)N(CCN2CCOCC2)c2ccc(C)cc21` (stereo unspecified), “inactive; false”. In the case of `CCCC(c1nnnn1Cc1cccs1)N1CCN(C2CCCC2)CC1` (stereo unspecified) it was “active; true”; in that of `CCOC(=O)c1cnc2ccc(OCC)cc2c1N1CCN(C)CC1`, “active; true”; in that of `O=C(C[N+]12CC[N+](CC(=O)c3ccc(F)cc3)(CC1)CC2)c1ccc(F)cc1`, “active; true”. In the case of `CCc1ccc2c(c1)C(NC(C)=O)C(=O)N2CCN1CCOCC1` (stereo unspecified) it was “inactive; false”; in that of `CN(C)c1ccc(C2CC(=O)C=C(Nc3ccccc3N)C2)cc1` (stereo unspecified), “inactive; false”; in that of `N#Cc1ccc(OCC(O)CN2CCN(C(c3ccccc3)c3ccccc3)CC2)cc1` (stereo unspecified), “active; true”.
